± gives the standard deviation of the averaged measurements. In all, about 25,000 sequences were measured (“ln(normalized median fluorescence intensity)”: median about 10, highest 2% from about 12 on). This excerpt belongs to a sample that is enriched for the highest values.
Each sequence was assayed on PfAP2-G AP2 domain (GST-tagged) (assay: gcPBM binding intensity (ln(normalized median fluorescence intensity)); higher = stronger DNA binding).
In short: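 In this array assay, P. falciparum DNA-binding domains with a GST tag, expressed in E. coli, were applied for 1 h to primer-extended double-stranded 36-bp intergenic genomic probes and negative controls on an Agilent 4 × 180k array. Bound protein was visualised with Alexa488 anti-GST antibody at 488 nm. Binding intensity is the highest Masliner-normalised natural-log median intensity across replicate spots of either probe orientation.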

Sequence | gcPBM binding intensity (ln)
AAAAAAAAAAGAAAGAGTACTTTTTCAATACATATA [XGTACX_site2468] | 11.1 ± 0.7
ATATATATATATATATGTACACATAAAAAGAAAGAA [XGTACX_site1603] | 11.7 ± 1.1
TTATTATAAATGTTTTGTACGTACATCCGAAAATAA [XGTACX_site2175] | 11.7 ± 1.2
TACAAATTAATATGTACACACAAATATATATATATA [CACACA_site1977] | 11.4 ± 0.87
TAATTATTTCGTATATTTGAATGGTACATGCTTATA [CACACA_negctrl_site1178] | 10.7 ± 0.6
ACATCATATTAAGAAAGTACAAAAAGAGAACATATA [XGTACX_site1268] | 11 ± 0.4
AATTAACCGTGACACACACACATATAAATATAAATA [CACACA_site7790] | 10.3 ± 0.47
TATATATATATTATATGTACGTATGTATGTATATAT [XGTACX_site6451] | 11.3 ± 0.8
CATAAAATTGTATTTTGTACACATTTTGTATACATT [XGTACX_site5705] | 11.4 ± 0.82
TAATACATACACACATGTACATACAGAAATAAATAA [XGTACX_site3245] | 11.2 ± 0.81
ATAATTTCAATATTTAATATCATATATATATATTTT [GTGCAC_negctrl_site713] | 9.56 ± 0.13
AATAATAAATTATGGTGTACGCATTTGTATATATAC [XGTACX_site5417] | 11.7 ± 0.98
GTATATATGTATGTATGTACGTATATAGTTATGTAT [XGTACX_site6769] | 11.6 ± 0.93
AGAATTAAAATAATACGTACACACATGTATAATACA [XGTACX_site1878] | 11.5 ± 0.82
CACAAATATACAAATACACACAAATATACACATATA [CACACA_site7176] | 10.2 ± 0.085
AAAAAAAAAAAAAAAGGTACAGTAAAAAATTCCTCT [XGTACX_site5947] | 11.7 ± 0.98
ATAGCCAAAAATCATGCACACCTAAAAAAAAAAAAA [CACACA_site8826] | 10.1 ± 0.6
TATATATATATATGTTGTACAAAAATGTAAAATATA [XGTACX_site7761] | 11.1 ± 0.57
TATACATTTATGTACACACACATATCTGTATATTTA [CACACA_site5617] | 11.5 ± 0.97
AGATAAAAAAAGTACACACACACATATATATATATA [CACACA_site3072] | 11.6 ± 0.93
ATATTATACCCGTGTACACATTATAACCATATATAA [CACACA_site5933] | 11.7 ± 0.82

Sequence | gcPBM binding intensity (ln)
AAAATAAAATAAAATACACACATACATACATACAAA [CACACA_site5366] | 10.01 ± 0.028
GATTATTATTATAAGGGTACAAATATTTAATAAAAA [XGTACX_site7144] | 11 ± 0.57
TAAATAAATATATGTACACACACAAATATATACATA [CACACA_site8577] | 11.4 ± 0.73
AAAAGTATAATAAATTGTACTAACAAATATTTATGT [XGTACX_site7721] | 10.9 ± 0.56
ATATTAAATATAATTTGTACGCATTTTTTTTTTTTT [XGTACX_site1910] | 11.5 ± 0.82
TTATGTATAAACACACGTACACACACTAAGTATATC [XGTACX_site3254] | 11.5 ± 1
TAGTATTAAAATATTTGTACTTATATGTATTATATA [XGTACX_site538] | 11 ± 0.69
AAACAACATGGACACGCACACACAAAAAAAGCATGC [CACACA_site73] | 11 ± 0.48
GATCATTTAAAATAAGTAATATTTTTTTTACTTTTG [TGCATGCA_negctrl_site602] | 9.62 ± 0.26
TTAAAAATGATTGAATGTACAGATTAATATAATTTT [XGTACX_site7394] | 10.7 ± 0.28
ATAAAAATAATATCATGTACATATGTGTATTGTATT [XGTACX_site1768] | 11 ± 0.49
TTTACACGTACGTGTACACACAAAAATATGTTTTTA [CACACA_site995] | 11.6 ± 0.89
AAAAAAAAAAAAAGATGTACATATATTTTTATTATA [XGTACX_site654] | 11.4 ± 0.96
ATGCATATAACTACGTGTACAAATATACACAAATAC [XGTACX_site8811] | 11.4 ± 0.86
AATAAATAAATATATACACACATATATCTGTACATA [CACACA_site9034] | 10.9 ± 0.67
TTACATGTAAAAGGTACACACATTAGATATACAAAT [CACACA_site6651] | 11.3 ± 0.84
TTATTTTTTTATTCATGTACACAAGAACATTTCATT [XGTACX_site5744] | 11.3 ± 0.67
ATATTAATATATGTGGCACACATGTGGAGTCCTATT [CACACA_site213] | 10.7 ± 0.43
TTATATTTAGTATATGCACACTTTATGTTTGTTATT [CACACA_site5163] | 9.955 ± 0.035
TTTTTTTTTTTTTACACACACAAAATATTATCTGTA [CACACA_site5378] | 9.83 ± 0.42
GAACGTATCATGTGTACACACAAATTGTTTTTTTTT [CACACA_site2020] | 11.7 ± 0.91

Sequence | gcPBM binding intensity (ln)
AAAATATTTAATAGAAGTACACATGTATATATACAT [XGTACX_site8942] | 11.6 ± 1.2
TTATGATATATTTGTTGTACGCTTTTTTTATGAACT [XGTACX_site573] | 11.8 ± 1.1
ATATAATTACATTGATGTACACGAAATGATTAACAT [XGTACX_site5183] | 11.7 ± 1.1
CCCTCAACGAATTTGAGTACACATTTTAAATGATAT [XGTACX_site7763] | 11.7 ± 1.1
AGTTATATGTACTACACACGTACACAAAATAAGATA [CACACA_site3719] | 11.6 ± 0.75
AAATTACCCTTGTGTACACATATATTATCTGTATTA [CACACA_site4514] | 12 ± 1.4
TTGGGCATAATGTCATGTACACAAATAATTCTTTAT [XGTACX_site861] | 11.5 ± 1
ATTATGTTAAAAAGGCGTACATGTTATAAGGTCCTA [XGTACX_site344] | 11.7 ± 1.2
TATATGCATAATAACTGTACACAAATTGGGGTTGAT [XGTACX_site459] | 11.6 ± 0.63
TTATGTACAATTTCTTCTTTCTTTTTTCCTAAAGAC [CACACA_negctrl_site1193] | 11.1 ± 0.57
TATTTTGTTCTTTCCACACACAAATACATATATTGT [CACACA_site4071] | 10.3 ± 0.24
TTTATTTATTTTTAACGTACGCACACATATAAATAT [XGTACX_site4042] | 11.4 ± 0.72
ATAGAATACATATATGAACACACAGAGTTTTAAAAA [CACACA_site8879] | 10.15 ± 0.042
CATATATATTTTATTTGTACGTATAAAAAAACAAAA [XGTACX_site4253] | 11.5 ± 1.1
ATATATTATTTCTAGTGTACATACCCATATATAATA [XGTACX_site8902] | 11.2 ± 0.69
ATATAATAGTTATATTGTACATAAATTATACACCTT [XGTACX_site628] | 11 ± 0.5
TGGTCTTTTAAACAAAAATATAAATTTTTAAATATG [CACACA_negctrl_site392] | 9.94 ± 0.23
GTATTATATTTCAACTGTACGTAAAACTATTAAAAT [XGTACX_site3679] | 11.7 ± 1.1
TGATGCAAGATATATACACACATATAAATATAAATA [CACACA_site7429] | 9.8 ± 0.042

— the supplement of paper PMC11417369
